Consider 55 compounds from PubChem BioAssay AID431 (Sanford-Burnham Center for Chemical Genomics, 2006).

SMILES strings stand for the structures. In all, about 63,000 compounds went through this assay and about 1,100 (1.7%) were called active. For the sample, actives were picked, then their nearest neighbours and some compounds at random. Measured potencies and affinities stand elsewhere. Values without a mark were called inactive.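 The calls were made as follows: active = compounds whose percent cytotoxicity in the single-dose primary screen, scaled between solvent and toxic-drug controls, exceeds 50; inactive = the rest.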

This assay is described as follows: cytotoxicity in KRAS-transformed pancreatic duct cells, primary screen, cell-based, fluorescence, HTS (AID 431).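 Also: 0% = DMSO solvent wells and 100% = doxorubicin-treated wells.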 To be noted: HPDE-C7K KRASV12 cells, Alamar Blue viability, 48 h; at 10 µM; active compounds read high. A general note: Alamar Blue is a resazurin reagent that responds to reducing activity.
Consider `O=C(Nc1ncc(Cc2ccccc2)s1)c1cccs1`, for which the cytotoxicity is 4.6%.
Take `CCOC(=O)c1cc2c(=O)n3cccc(C)c3nc2n(CCc2ccccc2)c1=N`: the cytotoxicity was -6.7%.
As to `CCOC(=O)c1ccc(Oc2nc(SC)nc(N(C)C)n2)cc1`, the cytotoxicity was -21.1%.
On to `CC1Cn2c(nnc2-c2cccc(Cl)c2)S1` (stereo not given), for which the cytotoxicity is 3.6%.
On to `N#CC1=C(SCC(=O)NC2CC2)NC(=O)C(C#N)C12CCCCC2` (stereo not given), for which the cytotoxicity was -27.1%.
The value for `O=C(CC(c1ccco1)C1CCCCC1=O)c1ccco1` (stereo not given) was 14.2%; that for `CCOC(=O)C1CCN(Cc2nc3ccccc3c(=O)n2-c2ccc(OCC)cc2)CC1` was 7.8%.
For `COc1ccccc1-n1c(=O)oc2ccc(Cl)cc2c1=O`, the cytotoxicity was 53.6% (active).
`CCCN(CCC)S(=O)(=O)c1ccc(C(=O)Nc2nnc(-c3cccc(OC)c3)o2)cc1`: the cytotoxicity is 62.9% (active).
For the compound `CC(C)Cn1c(CN2CCN(c3ccccc3F)CC2)nc2c1c(=O)[nH]c(=O)n2C`, the cytotoxicity is -9.3%.
The result for `O=C(CN1C(=O)C2C3C=CC(C3)C2C1=O)N1CC(=O)N(CCc2ccccc2)C(=O)C1` (stereo not given) reads -4.4%; that for `Cc1ccc(C2N(c3cccc(Cl)c3)C(=O)C3CCCN32)o1` (stereo not given), -0.1%; that for `CCCOC(=O)CSC1=C(C#N)C(c2ccc3c(c2)OCO3)CC(=O)N1` (stereo not given), 61.7% (active).
As to `CC[C@H]1OC(=O)C[C@@H](O)[C@H](C)[C@@H](O[C@@H]2O[C@H](C)C[C@H](N(C)C)[C@H]2O)[C@@H](CC=O)C[C@@H](C)C(=O)C=C[C@]2(C)O[C@H]2[C@@H]1C`, the cytotoxicity was 76.8% (active).
`O=C1CC(c2ccco2)CC(O)=C1C=NCCN1CCNCC1` (stereo not given): the cytotoxicity was -12.7%.
`COc1cc(C(=O)N2CCN(c3ccc(C)cc3C)CC2)cc(OC)c1OC`: the cytotoxicity is 28.6%.
The value for `Cc1ccc(O)c(CC(C)C)n1` was 5.8%; that for `CCCCc1ccc(-c2ccc(C)cc2O)nc1` was -28%.
Regarding `O=C(CN(Cc1ccco1)C(=O)CNS(=O)(=O)c1ccc(Cl)cc1)NCc1ccc(F)cc1`, the cytotoxicity was 77.7% (active).
As to `c1ccc2nc3c(nc2c1)sc1nc2ccccc2n13`, the cytotoxicity is -4%.
With `CCOC(=O)N1CCN(c2c(-c3ccccc3)c3cc(Cl)ccc3[nH]c2=O)CC1`, the cytotoxicity is -2.7%.
Regarding `COC(=O)c1nnn(-c2nc(N3CCCCC3)nc(N3CCCCC3)n2)c1C`, the cytotoxicity was -3.1%.
With `CC1CCc2nn(CC(=O)N3CCCCCC3)cc2C1` (stereo not given), the cytotoxicity is 2.2%.
For the compound `Cc1cc(C)n(-c2nnc(C)n2/N=C/c2cc(Br)ccc2OCc2ccccc2)n1`, the cytotoxicity was 65.2% (active).
Regarding `COc1ccc(OC)c(NC(=O)c2cc(-c3cc(Cl)ccc3O)n[nH]2)c1`, the cytotoxicity is 1.7%.
The result for `Cc1cc2n(n1)C(c1ccc(N(C)C)cc1)Nc1ccccc1-2` (stereo not given) reads 23.5%; that for `Cc1cc2cc(CNC(=O)c3ccc4c(c3)OCO4)ccc2[nH]1`, 15.6%; that for `C=CCOc1nc2c(c(=O)n(C)c(=O)n2C)n1Cc1ccc(Cl)cc1Cl`, -24.2%.
The value for `CCOC(=O)c1cccc(NC(=O)CN(C)S(=O)(=O)c2cnc[nH]2)c1` was -9.7%; that for `CCN(CC)CCNc1nc(-c2ccco2)c2c(c1C#N)CC(C)(C)OC2` was -15.7%; that for `O=C(NC1CC2CCCC(C1)N2C1CC1)NC12CC3CC(CC(C3)C1)C2` (stereo not given) was 5.1%.
`COc1cc2[nH]c(=O)n(CCCCCC(=O)NCCCN3CCC(C)CC3)c(=O)c2cc1OC`: the cytotoxicity was -6.7%.
Regarding `CCOC(=O)c1ccc(NC(=O)CCc2ccc(CC)o2)cc1`, the cytotoxicity was 8.4%.
As to `COC(=O)c1ccc(C)c(NC(=O)CN(c2ccc3c(c2)OCO3)S(C)(=O)=O)c1`, the cytotoxicity is -3.2%.
On to `O=C(Nc1nnc(C2CC2)o1)c1ccc(S(=O)(=O)N2CCCc3ccccc32)cc1`, for which the cytotoxicity was 60.6% (active).
With `O=S(=O)(Cc1ccccc1)NCc1ccccn1`, the cytotoxicity was 1.9%.
The value for `Cn1c(NCc2ccccc2)nc2c1c(=O)n(Cc1ccccc1)c(=O)n2C` was -0.5%; that for `CSc1nc2sc3c(c2c2nnnn12)CCC3` was 6.6%.
`NC(=O)CSc1nc2ccccc2n1-c1ccccc1`: the cytotoxicity was 8.7%.
`O=C1CC(C(=O)Nc2ccccc2C(=O)O)C(c2ccccc2)O1` (stereo not given): the cytotoxicity is -6.7%.
Take `O=C(OCC(=O)N1CCN(C(=O)c2ccco2)CC1)c1cc(=O)c2ccccc2o1`: the cytotoxicity was -1.9%.
The result for `CC(=O)NC1CSCC1OC(C)=O` (stereo not given) reads -14.9%; that for `Cc1cc2c(cc(C(=O)OCC(=O)NCc3cccs3)n2C(C)C)o1`, 59.5% (active); that for `Cc1ccc(S(=O)(=O)Cc2ccc(C(=O)N3CCN(c4cc(C)ccc4C)CC3)o2)cc1`, 20.6%.
Take `Oc1ccc2cccnc2c1`: the cytotoxicity is 4.8%.
In the case of `CCCC(C(=O)NC1CCCC1)N(C(=O)Cn1nnc(-c2ccc(C)o2)n1)C1CCCC1` (stereo not given), the cytotoxicity was -0.4%.
Take `Cn1c(-c2ccc3c(c2)OCO3)cnc1N`: the cytotoxicity was 8.4%.
Take `O=S(=O)(c1ccc2nc(Cc3ccccc3)[nH]c2c1)N1CCOCC1`: the cytotoxicity was 2.7%.
The value for `Cc1cc(C(=O)N2CCN(c3ncccn3)CC2)c(C)o1` was 6.7%; that for `COCCN(CC(=O)NCc1ccccc1)C(=O)CCC(=O)Nc1ccccn1` was 4.7%.
Consider `Clc1ccccc1Cn1nnc2c(Nc3ccccc3)ncnc21`, for which the cytotoxicity is -4.9%.
The result for `CC(=O)N(c1ccc2oc(=O)sc2c1)S(=O)(=O)c1cccs1` reads 14.7%; that for `CCN(Cc1ccccc1)S(=O)(=O)c1ccc(C(=O)Nc2nnc(-c3ccccc3OC)o2)cc1`, 37.9%.
As for `CC(C)Cc1nc(C(N)=O)c2[nH]c(=O)n(-c3ccc(F)cc3)c2n1`, the cytotoxicity was -1.8%.
Consider `COc1cc(C2C(C(C)=O)=C(C)Nc3ncnn32)ccc1O` (stereo not given), for which the cytotoxicity was 2.2%.
